Test results taken from PubChem BioAssay AID504660 (National Center for Advancing Translational Sciences (NCATS), 2011).
In all, about 360,000 compounds went through this assay and about 3,700 (1%) were called active. The list comes from a sample in which actives are over-represented; it also holds similar structures and randomly drawn compounds. Unmarked numbers belong to inactive results. Rule as the data show it: active = activation above about 30%; inactive = the rest.

target: D(1A) dopamine receptor (Homo sapiens) (UniProt P21728); experiment: Allosteric Agonists of the Human D1 Dopamine Receptor: qHTS; conditions: HEK293 T-REx D1 cells, calcium flux, agonist mode; at 2 µM; hits give high values; also: 0% is about no effect
Method in brief: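 Inducible HEK293 T-REx D1 cells, force-coupled to calcium signalling, were plated at 4000 cells/well with tetracycline and held overnight at 30 C. After no-wash calcium dye loading, compound-evoked calcium rise over 180 s flagged agonists.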

D(1A) dopamine receptor (Homo sapiens), sequence (P21728 whole entry, looked up): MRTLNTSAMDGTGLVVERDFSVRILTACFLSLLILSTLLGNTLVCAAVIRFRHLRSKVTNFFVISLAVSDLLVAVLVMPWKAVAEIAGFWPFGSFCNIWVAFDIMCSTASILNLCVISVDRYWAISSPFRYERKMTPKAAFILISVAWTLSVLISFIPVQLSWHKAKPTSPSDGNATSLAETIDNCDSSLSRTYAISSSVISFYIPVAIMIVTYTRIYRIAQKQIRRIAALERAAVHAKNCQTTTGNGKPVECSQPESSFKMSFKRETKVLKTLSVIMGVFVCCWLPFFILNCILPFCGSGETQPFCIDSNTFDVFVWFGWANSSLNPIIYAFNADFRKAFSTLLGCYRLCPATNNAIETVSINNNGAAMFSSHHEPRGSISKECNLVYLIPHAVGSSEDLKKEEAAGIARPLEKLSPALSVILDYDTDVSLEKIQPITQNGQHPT

| SMILES | activation |
| --- | --- |
| COc1ccc(Cl)cc1S(=O)(=O)Nc1cccc(C(=O)O)c1 | 2.88% |
| COc1ccccc1CNC(=O)CCn1c(=O)c2ccccc2n(CC(=O)Nc2ccc(Br)cc2F)c1=O | 0.0005% |
| Cc1cccc(NC(=O)c2ccc(F)c(S(=O)(=O)N(C)C3CCCCC3)c2)c1 | 0.598% |
| Cc1cc(C)cc(NC(c2nnc(-c3cccc(F)c3)o2)c2ccc(F)cc2Cl)c1 (centres undefined) | 2.35% |
| CC(C)(C)NCCCOc1ccc(Cl)cc1C(C)(C)C | 59.2% (active) |
| CCCS(=O)(=O)c1c(Nc2ccccc2C)sc(C(=O)c2ccccc2)c1N | 32.6% (active) |
| CC(C)OCCCn1c(SCC(=O)c2ccccc2)nc2c(sc3ccccc32)c1=O | -1.31% |
| Cc1cccc(NC(=O)N2CCC(CN3CCc4ccccc4C3)CC2)c1C | 6.8% |
| O=S(=O)(NCCc1nnc2ccc(SCc3ccc(Cl)cc3Cl)nn12)c1ccccc1 | 1.47% |
| CN(C)CCCNC(=S)N1CCC(c2nc3ccccc3[nH]2)CC1 | -0.699% |
| Cc1cc(Br)ccc1NC(=S)NC1CCCC1 | 9.12% |
| Cc1c(Cl)cccc1NC(=O)C1CCCN(C(=O)c2cnn(-c3ccccc3)c2-n2cccc2)C1 (centres undefined) | 4.43% |
| O=C(CCc1ccccc1)Nc1nn[nH]n1 | 3.14% |
| O=C(NC(=S)Nc1ccc(Cl)cc1Cl)C1CC1 | 1.23% |
| COc1ccc(C(=O)N2CCC(c3nc4ccccc4o3)CC2)cc1 | 0.0167% |
| CCCOc1ccc(-c2cccc(NS(=O)(=O)c3ccccc3)c2)nn1 | -0.134% |
| Cc1cccc(NC(=S)NCCc2ccc(F)cc2)c1C | 0.43% |
| CN(Cc1ccccc1)CC(O)COc1ccc(CNCc2cc3ccccc3s2)cc1 (centres undefined) | 36.8% (active) |
| CCOc1ccc(CNC(=O)Cn2cc3c(n2)-c2c(oc(C(=O)N4CCCC4)c2C)CC3)cc1 | 0.642% |
| CCC(=O)c1ccc(OCC(=O)N(CC)CC2COc3ccccc3O2)cc1 (centres undefined) | 3.24% |
| CC(=O)Nc1cc(C(=O)NCc2ccc(F)cc2)ccc1Sc1ccc(F)cc1 | -2.57% |
| Cc1ccc2nsnc2c1NC(=O)c1ccccc1[N+](=O)[O-] | 6.33% |
| Cc1ccc(S(=O)(=O)N2[C@@H](c3ccccc3F)C(C(=O)O)=CC[C@H]2c2ccc(Cl)cc2)cc1 | 3.48% |

| SMILES | activation |
| --- | --- |
| COc1ccc(N2CCN(C(=O)[C@@H](NC(=O)c3cc(OC)cc(OC)c3)C(C)C)CC2)cc1 | -0.0979% |
| CSc1ccc(C2c3c(oc4ccccc4c3=O)C(=O)N2CCCN2CCOCC2)cc1 (centres undefined) | -1.33% |
| COC(=O)C[n+]1cccc2ccccc21 | 87.9% (active) |
| CN(Cc1ccccc1)C(=O)CCS(=O)(=O)c1cc(Br)cc2c1N(C(=O)C1CC1)CC2 | 0.148% |
| COc1ccc(N2CCN(c3cc(C)nc4nncn34)CC2)cc1 | 5.83% |
| CCn1cc(C(=O)NCc2ccccc2)c(=O)c2cc(S(=O)(=O)N3CCCCC3)ccc21 | 1.41% |
| NC(=O)c1ccc(NC(=O)COC(=O)c2c3c(nc4ccccc24)/C(=C\c2ccc4c(c2)OCO4)CCC3)cc1 | 51.7% (active) |
| O=C(CNC(=O)c1ccc(Cl)c(C(F)(F)F)c1)OC(C(=O)Nc1cc(C(F)(F)F)ccc1Cl)c1ccccc1 (centres undefined) | 15.3% |
| O=C(CSc1nc2c(c(=O)[nH]1)CN(Cc1ccc(F)cc1)CC2)Nc1ccccc1Cl | 3.05% |
| Cc1cc(=O)n(CC(=O)Nc2cccc([N+](=O)[O-])c2)c(-n2nc(C)cc2C)n1 | -0.478% |
| CCCn1c(NCc2ccc(N(CC)CC)cc2)nc2ccccc21 | 15.4% |
| O=C(/C=C/c1cn(CC(O)CN2CCc3ccccc32)c2ccccc12)c1ccc(Br)cc1 (centres undefined) | 11.4% |
| COc1cc(/C=C(\C#N)c2nc3c(s2)CC(C)CC3)ccc1O (centres undefined) | 35.8% (active) |
| Cc1ccc(-c2noc(CSc3nnc(-c4ccc(Cl)cc4)n3C)n2)cc1 | -2.32% |
| Cc1ccc(-c2noc(CSc3nnnn3-c3ccccc3)n2)cc1 | 45.5% (active) |
| CCOc1ccc(NC(=O)Cn2cc(C(=O)c3ccc(C)cc3)c(=O)c3cc4c(cc32)OCCO4)cc1 | 4.93% |
| CCOc1ccccc1C(=O)NC1(C(F)(F)F)C(=O)Nc2c1c(=O)[nH]c(=O)n2-c1ccc(F)cc1 (centres undefined) | 0.807% |
| COc1cc(C(=S)NCc2ccccc2)cc(Br)c1O | 1.7% |
| COc1ccc(-c2c3c(=O)n(C)c(=O)n(C)c3c3c(C)nc4ccccc4n23)cc1 | -0.834% |
| COc1cc(NC(=O)c2cc([N+](=O)[O-])ccc2Br)ccc1NC(=O)c1ccco1 | 0.47% |
| CC(C)NC(=O)c1nn(-c2ccccc2F)nc1CO | 1.01% |
| COc1ccc(CCNC(=O)CCCCn2c(=O)c3ccccc3n(Cc3ccccc3C)c2=O)cc1OC | 13.8% |
| Cc1ccc(OCC(=O)Nc2ccc(OCc3cc(=O)n4c(C)csc4n3)cc2)cc1C | 5.64% |

| SMILES | activation |
| --- | --- |
| COc1cc(NC(=O)c2cc3ccc4cccnc4c3[nH]2)cc(OC)c1OC | -0.0279% |
| O=C(CCOc1ccccc1)N(Cc1cccnc1)c1nc2ccc(Cl)cc2s1 | 2.39% |
| CCOc1ccc(S(=O)(=O)c2cn(Cc3ccccc3)c3ccc(OCC)cc3c2=O)cc1 | 1.46% |
| Cc1cc(C)c(/C=C2\C(=O)Nc3ccccc32)[nH]1 | 92.6% (active) |
| CC(C)(CCl)C(=O)Nc1ccc(Sc2ccc(F)cc2)cc1 | 32.5% (active) |
| COC(=O)c1cc(C(=O)CSc2nc(C)cc(C)n2)ccc1O | 257% (active) |
| COc1cc(OC)c(N2CC(C(=O)Nc3cc(Cl)ccc3N3CCOCC3)CC2=O)cc1Cl (centres undefined) | 6.25% |
| CCOCCCNC(=O)c1ccc2nc(CCc3ccccc3)oc2c1 | 0.808% |
| COc1cccc2c1cc1c(=O)n(CC(=O)N3CCN(c4cccc(Cl)c4)CC3)nc(C)n12 | -0.0969% |
| CCC1CN(S(=O)(=O)c2cc(-c3cc(C)no3)ccc2C)c2cc(C)ccc2O1 (centres undefined) | 8.44% |
| CN1CCN(CCCNC(=O)c2ccc(/C=C3\Oc4ccccc4N(Cc4ccc(Cl)cc4)C3=O)cc2)CC1 | 87.5% (active) |
| Cc1ccc(CN2CCC(CNC(=O)c3cnn(-c4ccccc4Cl)c3C3CCN(C(=O)OC(C)(C)C)CC3)CC2)cc1 | 27.5% |
| Cc1noc(C)c1-c1ccc2ncnc(NC(C)c3ccco3)c2c1 (centres undefined) | -0.27% |
| CCC(C(=O)Nc1cccc(Cl)c1C)n1nc(-c2ccc(C)cc2)ccc1=O (centres undefined) | 1.44% |
| COc1ccccc1C(=O)OCc1cc(=O)n2nc(-c3cccs3)sc2n1 | 0.554% |
| COc1ccc(C(=O)Nc2cccc(C(=O)OCc3cc(=O)n4c5c(sc4n3)CCCC5)c2)cc1 | 0.659% |
| CCc1ccc(-c2nn(-c3ccccc3C)cc2C(=O)N2CCN(C3CCS(=O)(=O)C3)CC2)cc1 (centres undefined) | 1.59% |
| CCCc1nc2c(c(=O)c3ccccc3n2C)c(=O)n1C1CCCCCC1 | 190% (active) |
| O=C(NCCCO)c1nn(-c2ccc(Cl)cc2)nc1CO | -0.511% |
| COc1ccc(OC)c(NC(=O)CSC2=Nc3ccccc3C3=NC(CC(=O)NCCc4ccccc4)C(=O)N23)c1 (centres undefined) | 1.84% |
| Cc1csc2nc(COC(=O)c3ccccc3NC(=O)c3ccccc3Cl)cc(=O)n12 | 3.01% |
| CO/N=C(/CS(=O)(=O)c1ccc(Br)cc1)c1ccc(OC)cc1 | 0.348% |
| COc1ccc(OC)c(NC(=O)CSC2=Nc3ccccc3C3=NC(CC(=O)NCc4ccc(F)cc4)C(=O)N23)c1 (centres undefined) | -0.058% |

| SMILES | activation |
| --- | --- |
| Cc1cccc(CN2CCC(CNC(=O)Nc3ccc(F)c(Cl)c3)CC2)c1 | 42.5% (active) |
| Cc1ccc2c(=O)cc(C(=O)Nc3sc4c(c3C(=O)NCc3cccnc3)CCCC4)oc2c1 | 1.62% |
| O=C(NCCCN1CCOCC1)c1ccc2c(c1)N(Cc1cccc(F)c1)C(=O)c1ccccc1S2 | 37.5% (active) |
| COc1ccc(OCC(O)CN(C)C(=O)C(C)Oc2ccccc2)cc1 (centres undefined) | 3.18% |
| COc1ccc(S(=O)(=O)NCc2cccn2Cc2cccc(C)c2)cc1 | 23.9% |
| c1ccc(C2CNCc3c2ccc2ccccc32)cc1 (centres undefined) | 45.9% (active) |
| CCN1CCN(CCNC(=O)c2ccc(/C=C3/Sc4ccccc4N(Cc4cccc(C)c4)C3=O)cc2)CC1 | 48.6% (active) |
| Cc1ccc(C)c(N2CCN(CCCNC(=O)Nc3ccc(Cl)cc3)CC2)c1 | 65.5% (active) |
| O=C(CSc1ncc(CO)n1Cc1ccc(Cl)cc1)NCc1ccc(F)cc1 | -0.41% |
| Cc1cccc(-n2cc(CN3CCN(C(=O)c4ncn[nH]4)CC3)c(-c3cccc(F)c3)n2)c1 | 1.07% |
| COc1ccc(-c2nn3c(-c4ccc(OC)cc4)nnc3c3ccccc23)cc1 | -0.437% |
| CCCN(C(=O)Cn1cc(S(=O)(=O)N2CCN(c3ccccc3F)CC2)c2ccccc2c1=O)c1cccc(C)c1 | 5.13% |
| O=C(Nc1ccccc1C(F)(F)F)c1cc(-c2ccc(O)cc2)on1 | 76.6% (active) |
| O=C(COc1ccccc1)OCc1cc(=O)n2nc(-c3cccs3)sc2n1 | 3.1% |
| Cc1cc(C)c(NC(=O)CSc2nc3nccnc3c(=O)n2CCc2c[nH]c3ccccc23)c(C)c1 | 2.34% |
| COc1ccc(-c2onc3ccc(C(C)=O)cc23)cc1 | 68% (active) |
| COc1ccc(NC(=O)c2ccco2)cc1NC(=O)COc1ccc(C)c(C)c1 | -1.09% |
| COc1ccc(-n2cc(CNC3CCOCC3)c(-c3cccc(F)c3)n2)cc1 | 14.3% |
| OCCn1c(-c2ccccc2)csc1=Nc1ccccc1 | 0.78% |
| COc1ccc(Cl)cc1NC(=O)c1sc2nc3c(cc2c1N)CN(C)CC3 | 5% |
